Structures can show the parent of a compound that is named as a salt.
Key:
U-2932 [1] = test: growth inhibition by drug alone (1 - RLU/untreated control) (fraction); higher = stronger inhibition; conditions: 177Lu-lilotomab satetraxetan 0 ug/ml
How it was run: (§1)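 Compound doses on the pre-printed Selleck Cambridge Cancer Compound library plates were 10/100 nM for RIVA cells and 10/1,000 nM for U-2932 cells, seeded at 3,000 cells/well. Before seeding, cells were washed after 18 h with or without a radiolabelled anti-CD37 antibody conjugate (~600 MBq/mg; 0.5 µg/ml RIVA, 1 µg/ml U-2932). Growth inhibition was derived from RealTime-Glo luminescence relative to untreated no-drug control wells. Readings were taken daily starting on day 3, each after 1 h at 37°C, and each well's RLU was divided by the mean of 48 such wells per plate and subtracted from 1.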

RIVA [2] = test: as above; conditions: 177Lu-lilotomab satetraxetan 0 ug/ml
How it was run: as §1

U-2932 [3] = test: growth inhibition by drug plus 177Lu-lilotomab satetraxetan (1 - RLU/untreated control) (fraction); higher = stronger inhibition; conditions: 177Lu-lilotomab satetraxetan 1 ug/ml
How it was run: as §1

RIVA [4] = test: as above; conditions: 177Lu-lilotomab satetraxetan 0.5 ug/ml
How it was run: as §1

Compound	growth inhibition by drug alone (U-2932 [1]; 10 nM, time (day): 3)	growth inhibition by drug alone (U-2932 [1]; 10 nM, time (day): 4)	growth inhibition by drug alone (U-2932 [1]; 10 nM, time (day): 5)	growth inhibition by drug alone (U-2932 [1]; 10 nM, time (day): 6)	growth inhibition by drug alone (U-2932 [1]; 1000 nM, time (day): 3)	growth inhibition by drug alone (U-2932 [1]; 1000 nM, time (day): 4)	growth inhibition by drug alone (U-2932 [1]; 1000 nM, time (day): 5)	growth inhibition by drug alone (U-2932 [1]; 1000 nM, time (day): 6)	growth inhibition by drug alone (RIVA [2]; 10 nM, time (day): 3)	growth inhibition by drug alone (RIVA [2]; 10 nM, time (day): 4)	growth inhibition by drug alone (RIVA [2]; 10 nM, time (day): 5)	growth inhibition by drug alone (RIVA [2]; 10 nM, time (day): 6)	growth inhibition by drug alone (RIVA [2]; 100 nM, time (day): 3)	growth inhibition by drug alone (RIVA [2]; 100 nM, time (day): 4)	growth inhibition by drug alone (RIVA [2]; 100 nM, time (day): 5)	growth inhibition by drug alone (RIVA [2]; 100 nM, time (day): 6)	growth inhibition by drug plus 177Lu-lilotomab satetraxetan (U-2932 [3]; 10 nM, time (day): 3)	growth inhibition by drug plus 177Lu-lilotomab satetraxetan (U-2932 [3]; 10 nM, time (day): 4)	growth inhibition by drug plus 177Lu-lilotomab satetraxetan (U-2932 [3]; 10 nM, time (day): 5)	growth inhibition by drug plus 177Lu-lilotomab satetraxetan (U-2932 [3]; 10 nM, time (day): 6)	growth inhibition by drug plus 177Lu-lilotomab satetraxetan (U-2932 [3]; 1000 nM, time (day): 3)	growth inhibition by drug plus 177Lu-lilotomab satetraxetan (U-2932 [3]; 1000 nM, time (day): 4)	growth inhibition by drug plus 177Lu-lilotomab satetraxetan (U-2932 [3]; 1000 nM, time (day): 5)	growth inhibition by drug plus 177Lu-lilotomab satetraxetan (U-2932 [3]; 1000 nM, time (day): 6)	growth inhibition by drug plus 177Lu-lilotomab satetraxetan (RIVA [4]; 10 nM, time (day): 3)	growth inhibition by drug plus 177Lu-lilotomab satetraxetan (RIVA [4]; 10 nM, time (day): 4)	growth inhibition by drug plus 177Lu-lilotomab satetraxetan (RIVA [4]; 10 nM, time (day): 5)	growth inhibition by drug plus 177Lu-lilotomab satetraxetan (RIVA [4]; 10 nM, time (day): 6)	growth inhibition by drug plus 177Lu-lilotomab satetraxetan (RIVA [4]; 100 nM, time (day): 3)	growth inhibition by drug plus 177Lu-lilotomab satetraxetan (RIVA [4]; 100 nM, time (day): 4)	growth inhibition by drug plus 177Lu-lilotomab satetraxetan (RIVA [4]; 100 nM, time (day): 5)	growth inhibition by drug plus 177Lu-lilotomab satetraxetan (RIVA [4]; 100 nM, time (day): 6)
Nc1ncn([C@@H]2O[C@H](CO)[C@@H](O)[C@H]2O)c(=O)n1 [Azacitidine (Vidaza)]	-0.0982	-0.0929	-0.0726	-0.0507	-0.188	-0.0618	0.0181	0.17	-0.294	-0.286	-0.358	-0.438	-0.343	-0.332	-0.3	-0.406	-0.107	-0.0484	0.0134	-0.00849	-0.0673	0.0405	0.146	0.324	0.407	0.483	0.506	0.5	0.241	0.37	0.362	0.374
O=C(O[C@@H]1Cc2c(O)cc(O)cc2O[C@@H]1c1cc(O)c(O)c(O)c1)c1cc(O)c(O)c(O)c1 [(-)-Epigallocatechin gallate]	0.0464	-0.0176	-0.149	-0.234	-0.0141	-0.0657	-0.154	-0.12	-0.0443	-0.156	-0.418	-0.714	-0.587	-0.43	-0.44	-0.545	-0.0356	0.00037	-0.03	-0.022	0.0188	0.036	0.0512	0.127	0.452	0.532	0.55	0.559	0.363	0.454	0.47	0.474
CN1CCN(c2nc(C3=C(c4c[nH]c5ccccc45)C(=O)NC3=O)c3ccccc3n2)CC1 [Sotrastaurin (AEB071)]	0.186	0.158	0.0846	0.122	0.463	0.616	0.696	0.756	0.214	0.132	0.0773	-0.121	0.163	0.124	0.0507	-0.0643	0.109	0.131	0.175	0.293	0.572	0.709	0.75	0.788	0.535	0.604	0.626	0.628	0.584	0.609	0.607	0.591
CC(C)C[C@H](NC(=O)CNC(=O)c1cc(Cl)ccc1Cl)B1OC(=O)C(CC(=O)O)(CC(=O)O)O1	0.0922	0.0916	0.0981	-0.0316	0.985	0.984	0.984	0.984	-0.0185	0.0392	-0.0726	-0.362	0.319	0.4	0.359	0.21	0.0116	0.0804	0.149	0.155	0.984	0.985	0.986	0.988	0.542	0.596	0.606	0.609	0.64	0.701	0.698	0.645
c1ccc2c(-c3cnn4cc(-c5ccc(N6CCNCC6)cc5)cnc34)ccnc2c1	-0.114	-0.118	-0.0883	0.0163	-0.0225	-0.0275	-0.0302	0.125	-0.24	-0.273	-0.265	-0.249	-0.167	-0.254	-0.224	-0.213	-0.113	-0.0441	0.0116	0.0932	-0.0291	-0.0174	0.0152	0.209	0.399	0.521	0.544	0.537	0.307	0.408	0.431	0.436
COc1cccc2c1C(=O)c1c(O)c3c(c(O)c1C2=O)C[C@@](O)(C(C)=O)C[C@@H]3O[C@H]1C[C@H](N)[C@H](O)[C@H](C)O1 [Daunorubicin HCl (Daunomycin HCl)]	0.144	0.147	0.0841	0.0306	0.971	0.975	0.98	0.983	0.109	0.134	0.15	0.0495	0.569	0.743	0.857	0.915	0.21	0.265	0.341	0.415	0.978	0.982	0.984	0.987	0.833	0.844	0.868	0.902	0.87	0.915	0.94	0.96
CCn1c(-c2nonc2N)nc2c(C#CC(C)(C)O)ncc(OC[C@H]3CCCNC3)c21	0.0651	0.0169	-0.0977	-0.22	0.654	0.769	0.826	0.861	0.0369	-0.0639	-0.133	-0.326	-0.134	-0.204	-0.217	-0.34	-0.0148	0.000859	-0.00972	0.0167	0.596	0.736	0.792	0.836	0.28	0.464	0.475	0.494	0.315	0.41	0.42	0.413
CN1CCC(CNc2ccc3ncc(-c4cccc(OC(F)(F)F)c4)n3n2)CC1 [SGI-1776 free base]	0.04	0.0462	-0.0159	-0.415	0.131	0.115	0.0463	-0.00407	-0.104	-0.155	-0.336	-0.875	-0.453	-0.367	-0.351	-0.438	-0.0394	0.0134	0.0445	0.0394	0.154	0.125	0.168	0.265	0.428	0.539	0.541	0.561	0.302	0.441	0.445	0.462
CC(C)Oc1cc(Nc2nc(N[C@@H](C)c3ccc(F)cn3)ncc2Cl)n[nH]1	0.14	0.0983	-0.0668	-0.0699	0.0367	0.0436	-0.032	-0.0869	0.0887	0.104	0.0671	-0.147	-0.29	-0.178	-0.215	-0.331	0.116	0.157	0.213	0.262	0.11	0.174	0.221	0.323	0.626	0.642	0.679	0.662	0.487	0.557	0.57	0.574
O=C(O)c1ccc(-c2c[nH]c3ncc(-c4ccccc4)cc23)cc1C1CCCC1	0.092	0.0154	-0.12	-0.193	-0.0285	-0.0484	-0.0534	0.0115	-0.0813	-0.122	-0.138	-0.797	-0.515	-0.371	-0.364	-0.433	-0.00975	0.0274	-0.00811	0.0111	0.129	0.173	0.227	0.339	0.472	0.539	0.552	0.565	0.343	0.471	0.488	0.51
C[C@]12CC[C@@H]3c4ccc(O)cc4C[C@@H](CCCCCCCCC[S+]([O-])CCCC(F)(F)C(F)(F)F)[C@H]3[C@@H]1CC[C@@H]2O (stereo partly specified)	0.0173	-0.00253	-0.129	-0.212	-0.176	-0.0393	-0.0718	-0.153	-0.00571	-0.0298	-0.0782	-0.352	-0.0427	-0.0179	-0.055	-0.154	-0.00503	0.0303	0.0351	0.137	-0.274	-0.0121	0.0312	0.0757	0.418	0.515	0.523	0.531	0.466	0.525	0.532	0.5
CN(C)C[C@@H]1CCn2cc(c3ccccc32)C2=C(C(=O)NC2=O)c2cn(c3ccccc23)CCO1	0.148	0.0748	0.0024	-0.0699	0.292	0.306	0.226	0.249	0.0588	0.0867	-0.0102	-0.214	0.041	0.0997	0.0496	-0.0383	0.0704	0.125	0.141	0.173	0.448	0.48	0.458	0.49	0.423	0.561	0.581	0.582	0.462	0.539	0.554	0.545
CC(C)C[C@@H](C(=O)N[C@H](C(=O)OC1CCCC1)c1ccccc1)[C@H](O)C(=O)NO [Tosedostat (CHR2797)]	0.0666	0.0228	-0.0512	-0.123	-0.142	-0.112	-0.102	-0.0781	0.0304	0.0133	0.000967	-0.0544	-0.208	-0.212	-0.221	-0.3	0.00927	0.0682	0.108	0.162	-0.0889	-0.0223	0.0204	0.176	0.571	0.596	0.613	0.62	0.559	0.591	0.602	0.604
O=C1C(Cl)=C(NCCN2CCOCC2)C(=O)c2ncccc21	0.114	0.106	0.0132	0.0178	0.227	0.184	0.124	0.0852	0.0132	0.0904	-0.00365	-0.238	0.102	0.139	0.12	0.0933	0.114	0.165	0.247	0.272	0.201	0.211	0.241	0.349	0.584	0.632	0.638	0.641	0.591	0.62	–	–

Source: the supplement of paper PMC6897291
